# Screens as filed in PubChem.
# VLA-4 inh: inhibition in a human VLA-4 binding assay | P13612 | VLA-4 expressing cells, ligand binding flow cytometry | inhibition, % (about 7 µM as worked out from the volumes in the protocol) | actives 0.2% (n = 330,000) | AID 2557; in the data active means inhibition above about 50%
# GRK2 aptamer HTS: inhibitors of human GRK2 displacing RNA aptamer; bead flow cytometry, FAM-aptamer displacement from GRK2; AID 488847; actives 0.59% (n = 330,000); inhibition of aptamer binding, % at 10 µM;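 active means inhibition of aptamer binding above 40%, roughly 3 SD of noise, on plates passing a quality check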;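 further: median bead fluorescence of bound FAM aptamer so fluorescent compounds give negative values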
# NTR1 ag: NTR1 (human) agonism; NTR1-U2OS beta-arrestin-GFP spot imaging, agonist mode; activation, % at 20 µM; actives 0.17% (n = 330,000); AID 493036;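 active means activation at or above 40% of the spot to cytoplasm intensity ratio, with at least 20 cells analyzed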;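 further: 0% = DMSO without peptide and 100% = 100 nM NTR1 peptide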
# A1 inh: inhibitors of the anti-apoptotic protein A1, read as caspase activation. MEF A1-2A-BIM cells, Caspase-Glo 3/7 luminescence, 3 h; percent of clofoctol response, vehicle zero. caspase activation, % (test concentration not listed). actives 0.066% (n = 330,000);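 active means over half of replicate activation scores above 10%, or exactly half above 10 with the replicate mean above 10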
# Beta2AR agonist: human beta-2 adrenergic receptor agonism by FAP | P07550 | Am2.2-beta2AR cells, FAP receptor internalization, flow cytometry | response, % (concentration not given with the values) | actives 0.43% (n = 340,000) | AID 504454;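 active means response above a set limit, near 3 SD of response in nonfluorescent compounds, cut at about 42% in these data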
# Target sequence (P07550 whole entry, looked up): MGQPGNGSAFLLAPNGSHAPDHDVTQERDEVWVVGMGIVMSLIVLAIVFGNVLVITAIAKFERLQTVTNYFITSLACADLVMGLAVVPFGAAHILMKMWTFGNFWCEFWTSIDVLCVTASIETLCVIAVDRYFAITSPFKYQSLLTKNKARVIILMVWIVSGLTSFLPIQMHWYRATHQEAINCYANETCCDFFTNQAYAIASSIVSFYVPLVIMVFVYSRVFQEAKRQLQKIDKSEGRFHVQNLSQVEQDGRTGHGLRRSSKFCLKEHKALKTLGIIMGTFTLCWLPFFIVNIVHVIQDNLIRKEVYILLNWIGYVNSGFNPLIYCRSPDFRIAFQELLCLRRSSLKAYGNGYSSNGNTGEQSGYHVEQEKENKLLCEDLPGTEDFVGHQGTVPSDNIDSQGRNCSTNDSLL
# GRK2 inh confirm: confirmation of human GRK2 inhibitors displacing RNA aptamer | aptamer displacement, % at 10 µM | bead-bound GRK2, FAM-aptamer displacement, flow cytometry | actives 4% (n = 2,000) | shares compounds with GRK2 aptamer HTS;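 active means aptamer displacement above 40%, near three times the noise of non-fluorescent compounds, on plates passing quality checks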;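 further: negative values mostly reflect intrinsic compound fluorescence rather than true enhancement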
# Aptamer quench SP: aptamer fluorescence quenching in GRK2 counter-screen | shares compounds with GRK2 aptamer HTS | Carboxyfluorescein RNA aptamer on beads, flow cytometry quenching; active compounds read low | fluorescence response (% of DMSO), % at 10 µM | 2,000 tested, under 10 active | AID 504580;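 active means compounds that quench the bead-bound fluorescent RNA probe, cutting fluorescence to under half of the solvent control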;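 further: counterscreen run without GRK2 so only probe quenching by compound is measured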
# GRK2 confirm 2: confirmation of human GRK2 inhibitors binding RNA aptamer site; shares compounds with GRK2 aptamer HTS; bead-bound GRK2, FAM-aptamer displacement, flow cytometry; inhibition of aptamer binding, % at 10 µM; 360 tested, under 10 active;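 active means inhibition of aptamer binding above 40%, about triple the noise seen with nonglowing compounds, on plates passing quality control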;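 further: negative values mostly come from compounds that fluoresce themselves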
# FAM quench SP: aptamer fluorescence quenching in GRK2 counter-screen; shares compounds with GRK2 aptamer HTS; carboxyfluorescein RNA aptamer beads, flow cytometry quenching; active compounds read low; fluorescence response vs DMSO, % at 10 µM; 360 tested, under 10 active;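 active means response vs DMSO under 50%, meaning signal dropped by over half, treated as fluorescence quencher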;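 further: labelled aptamer on streptavidin beads without GRK2 as a quench counter-screen; 100% = bead fluorescence of DMSO wells and lower means quenching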
# * hit, by the source's call; i = inactive; ? = inconclusive; . = no result given. Hits are enriched below; roughly 1.3% of the tested compounds scored in any of these assays.
SMILES,VLA-4 inh,GRK2 aptamer HTS,NTR1 ag,A1 inh,Beta2AR agonist,GRK2 inh confirm,Aptamer quench SP,others
Cc1ccc(-n2nc3c(N4CCC(C(=O)NCc5ccccc5C)CC4)nnc(C)c3c2C)cc1,2,0,10,0,16,.,.,
COc1ccccc1Oc1coc2c(CN3CCOCC3)c(O)ccc2c1=O,0,2,1,0,-12,.,.,
COc1ccc(N2CC(C(=O)N3CCN(Cc4ccc5c(c4)OCO5)CC3)CC2=O)cc1 (stereo unspecified),-17,0,0,0,3,.,.,
CCCn1c(SCC(=O)NC(C)C)nc2sc3c(c2c1=O)CCC3,1,1,1,0,-20,.,.,
CCOC(=O)c1cnc2c(C#N)c(C)nn2c1-c1ccccc1,4,0,1,-1,11,.,.,
CCCC(=O)NC1=C(C#N)C2(CCCC2)Cc2ccccc21,0,58*,0,0,8,0,94,
CCOC(=O)C1=C(C(F)(F)F)Nc2ncnn2C1c1cccc(OC)c1OC (stereo unspecified),8,81*,-1,0,0,.,.,GRK2 confirm 2=-9;FAM quench SP=101
NC(=S)N1OC[C@@H]2COc3ccc4ccccc4c3[C@@H]21,-15,65*,2,-1,7,1,95,
O=S(=O)(Nc1ncnc2sc3c(c12)CCC3)c1cc(F)ccc1F,-2,0,3,1,-10,.,.,
COc1ccccc1N1CCN(C(=O)C(C)CS(=O)(=O)c2ccc3c(c2)NC(=O)CS3)CC1 (stereo unspecified),-2,54*,1,0,2,.,.,GRK2 confirm 2=i;FAM quench SP=104
CN(C)S(=O)(=O)c1ccc(Nc2nc(C3CC3)nc3c2nnn3Cc2ccccc2Cl)cc1,1,77*,10,0,2,.,.,GRK2 confirm 2=-30;FAM quench SP=?
CC(C)Cn1c(N)c(C(=O)NCCN2CCOCC2)c2nc3ccccc3nc21,-1,3,4,-1,-13,.,.,
NC(=O)C1CCN(CC(=O)Nc2cccnc2Cl)CC1,0,42*,2,0,0,-4,135,
COc1cccc(CN(C)C(=O)CNC(=O)c2ccc3c(c2)OCO3)c1OC,3,0,0,0,8,.,.,
COc1ccc(-c2c(C#CC(C)(C)O)c3ccccc3n2C)cc1,-4,94*,-1,0,-10,.,.,GRK2 confirm 2=-11;FAM quench SP=96
Cc1ccc(S(=O)(=O)NNC(=O)c2ccc(NC(=O)C3CC3)cc2)cc1,-12,4,0,1,0,.,.,
O=C1CCc2cc(S(=O)(=O)Nc3ccc(F)cc3)ccc2N1,15,2,-1,0,3,.,.,
O=C(COc1cc2oc(=O)cc(-c3ccccc3)c2cc1Cl)NCCN1CCOCC1,9,0,-1,0,-4,.,.,
C/C(=N\NC(=O)c1ccc(OC2OCCOC2Oc2ccc(C(=O)N/N=C(\C)c3ccncc3)cc2)cc1)c1ccncc1 (stereo unspecified),6,50*,6,1,4,37,99,
CCN(CC)CCn1c(N)cc(=O)[nH]c1=O,4,0,0,0,6,.,.,
C[C@H](NC(=O)c1[nH]cnc1C(=O)Nc1ccccc1)c1ccccc1,25,0,38,0,-5,.,.,
CCCn1c2ccccc2c2cn[nH]c(=O)c21,-1,18,-1,0,-1,0,99,
COC(=O)c1nc(N)sc1C,7,0,-2,1,-9,.,.,
C[C@H](CO)N1C[C@H](C)[C@@H](CN(C)S(=O)(=O)c2cccs2)Oc2c(NS(=O)(=O)c3cn(C)cn3)cccc2C1=O,11,0,0,0,1,.,.,
COc1ccccc1NC(=O)Nc1ccc(NC(=O)c2ccccc2O)cc1,5,92*,3,-4,11,4,101,
SMILES,VLA-4 inh,GRK2 aptamer HTS,NTR1 ag,A1 inh,Beta2AR agonist,GRK2 inh confirm,Aptamer quench SP,others
O=C(Nc1ccc2c(c1)OCO2)Nc1ccc(Cl)cc1Cl,-16,92*,0,-2,6,-5,94,
NS(=O)(=O)c1cccc(NC(=O)COC(=O)CCN2C(=O)c3ccccc3C2=O)c1,-12,1,3,-1,-10,.,.,
Cc1ccc(NC(=O)NC2CC(=O)N(c3ccc4c(c3)OCCO4)C2)cc1F (stereo unspecified),16,2,0,1,-11,.,.,
O=c1[nH]c2cc3c(cc2cc1CN(CCc1ccccc1)C(=S)NCCCN1CCOCC1)OCCO3,.,.,.,.,9,.,.,
Nc1ccc(Sc2ccc([N+](=O)[O-])cc2)cc1,10,0,-2,1,-3,.,.,
C[C@H](CO)N1C[C@H](C)[C@@H](CN(C)Cc2ccc(C(=O)O)cc2)Oc2c(cccc2N(C)C)C1=O,-4,1,2,-1,-3,.,.,
O=C(CCc1c[nH]c2ccccc12)NCCc1ccc(O)cc1,5,0,0,0,5,.,.,
Cc1ccc(C(=O)Nc2nnc(CC(=O)N/N=C/c3ccncc3)s2)cc1,-1,0,0,0,-6,.,.,
COc1ccc(C(=O)CCC(=O)N2CCN(c3cc(C)ccc3C)CC2)cc1,-7,87*,1,-1,2,1,99,
O=C(NNc1ccc([N+](=O)[O-])cn1)Nc1ccc(N=Nc2ccccc2)cc1,.,.,.,.,-3,.,.,
COc1ccc(C(=O)NC(Cn2ccnc2)C(C)(C)C)cc1OC1CCN(C(C)C)CC1 (stereo unspecified),2,80*,0,-1,5,.,.,GRK2 confirm 2=-3;FAM quench SP=102
COc1ccccc1NC(=O)c1ccccc1C(=O)Nc1ccccc1OC,8,54*,0,1,7,.,.,GRK2 confirm 2=-10;FAM quench SP=101
COc1cc2nc(N(CCCN(C)C)C(=O)c3ccc(S(=O)(=O)N4CCc5ccccc54)cc3)sc2cc1OC,-8,0,1,0,12,.,.,
CC(O)c1cccc(NC(=O)C2CCCCC2)c1 (stereo unspecified),-1,53*,1,0,2,0,102,
CN(C)S(=O)(=O)c1ccc(Cl)c(NC(=O)COC(=O)CCC2CCCCC2)c1,7,0,10,0,3,.,.,
COc1cccc(NC(=O)c2ccc(OC(F)(F)F)cc2)c1,.,.,1,-11,-2,.,.,
